# Tested on: HFF
# Assay: cell viability relative to DMSO control; higher = less cytotoxic
# Conditions: 1 µM; 72 h
# Experimental: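 Single-dose cytotoxicity screen of the MMV Pandemic Response Box at 1 uM on human foreskin fibroblasts (HFF), 72 h at 37 C. Viability measured by MTT (OD 550 nm) and normalised to the DMSO control (% survival).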
row,Structure (SMILES),cell viability [%]
1,C[C@H]1CC[C@]2(NC1)O[C@H]1C[C@H]3[C@@H]4CC[C@H]5C[C@@H](O)CC[C@]5(C)[C@H]4CC[C@]3(C)[C@H]1[C@@H]2C,73.1
2,CCCCc1ccc(C(=O)O)nc1,56.4
3,COC(=O)Nc1nc2ccccc2[nH]1,66.4
4,C[N+]1(C)CCCC(OC(=O)C(O)(c2ccccc2)c2ccccc2)C1 (stereo not drawn),69.6
5,COc1cc(C(C)(C)CCCC(C)C)cc(OC)c1OC,61
6,COc1ccccc1CN[C@H]1C2CCN(CC2)[C@H]1C(c1ccccc1)c1ccccc1,58.7
7,C[C@@]1(O)[C@H](O)[C@@H](CO)O[C@H]1n1ccc2c(N)ncnc21,68.5
8,CCN1CCN(Cc2nc3ccc([N+](=O)[O-])cc3c(=O)n2-c2ccccc2F)CC1,62.2
9,CN1C(=O)C(c2ccccc2)C(=O)N(c2ccccc2)c2cc(C(F)(F)F)ccc21 (stereo not drawn),66.3
10,O=C(NC12CC3CC(CC(C3)C1)C2)c1cc2ccccc2[nH]1,83.6
11,CC(C)Oc1cccc(NC(=O)c2ccccc2C(F)(F)F)c1,70.5
12,NC1(C(=O)O)CCP(=O)(O)CC1 (stereo not drawn),63.1
13,Nc1c(C(=O)NCc2ccco2)c2nc3ccccc3nc2n1CCN1CCCCC1,64.1

# Reference: the supplement of paper PMC10941209
